High-throughput results from PubChem BioAssay.
AI-2 QS modul: modulates the Vibrio harveyi AI-2 quorum sensing system. Vibrio harveyi JMH597 AI-2 luminescence/OD600 ratio, 9 h; stronger effect = lower value; strain lacks LuxN and CqsS sensors; 0 = neutral-control median. activity change, % at 7.5 µM. actives 0.4% (n = 300,000); in the data active means activity change below about -75%, passing the limit was not always enough; inconclusive means no clear call, values can overlap the other calls;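 further: luminescence divided by OD600 gain over 9 h not by final OD600 alone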
ALR inh: blocks human ALR sulfhydryl oxidase activity | actives 3.8% (n = 290,000) | AID 485317 | purified ALR, DTT oxidation, H2O2 HRP-luminol luminescence | inhibition, % (concentration not given with the values);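 active means mean replicate inhibition above about 79%, with every replicate also reaching it, limit read from the data; inconclusive means only one of the two criteria met; inactive means mean below limit and not every replicate reaching it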
CHT block: human CHT choline transport inhibition; Q9GZV3; CHT-expressing cells, membrane potential dye, choline response; stronger effect = lower value; B-score at 10 µM; actives 0.86% (n = 310,000); AID 488975;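 active means B-score over 3 SD under the library average, and starting fluorescence ratio not unusually high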;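 further: choline stimulus applied at its EC90 after an EC20 pre-addition; B-score computed on integrated fluorescence ratio after choline addition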
CHT PAM: human CHT allosteric activation; B-score at 10 µM; CHT-expressing cells, membrane potential dye, choline EC20; stronger effect = higher value; LV-AA mutant CHT in HEK293 cells; actives 0.49% (n = 310,000); AID 488977; Q9GZV3;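 active means initial fluorescence not abnormally high and integrated response B-score, plate-corrected, over 3 SD above library mean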
PREPL inhibitor: inhibits the human prolyl oligopeptidase-like enzyme; Q4J6C6; recombinant PREPL, fluorescence polarization activity-based probe; inhibition, % at 5.96 µM; actives 0.68% (n = 320,000); AID 2751; in the data active means inhibition above about 43%;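 further: 0% = enzyme with DMSO and 100% = wells lacking enzyme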
Target sequence (Q4J6C6 whole entry, looked up): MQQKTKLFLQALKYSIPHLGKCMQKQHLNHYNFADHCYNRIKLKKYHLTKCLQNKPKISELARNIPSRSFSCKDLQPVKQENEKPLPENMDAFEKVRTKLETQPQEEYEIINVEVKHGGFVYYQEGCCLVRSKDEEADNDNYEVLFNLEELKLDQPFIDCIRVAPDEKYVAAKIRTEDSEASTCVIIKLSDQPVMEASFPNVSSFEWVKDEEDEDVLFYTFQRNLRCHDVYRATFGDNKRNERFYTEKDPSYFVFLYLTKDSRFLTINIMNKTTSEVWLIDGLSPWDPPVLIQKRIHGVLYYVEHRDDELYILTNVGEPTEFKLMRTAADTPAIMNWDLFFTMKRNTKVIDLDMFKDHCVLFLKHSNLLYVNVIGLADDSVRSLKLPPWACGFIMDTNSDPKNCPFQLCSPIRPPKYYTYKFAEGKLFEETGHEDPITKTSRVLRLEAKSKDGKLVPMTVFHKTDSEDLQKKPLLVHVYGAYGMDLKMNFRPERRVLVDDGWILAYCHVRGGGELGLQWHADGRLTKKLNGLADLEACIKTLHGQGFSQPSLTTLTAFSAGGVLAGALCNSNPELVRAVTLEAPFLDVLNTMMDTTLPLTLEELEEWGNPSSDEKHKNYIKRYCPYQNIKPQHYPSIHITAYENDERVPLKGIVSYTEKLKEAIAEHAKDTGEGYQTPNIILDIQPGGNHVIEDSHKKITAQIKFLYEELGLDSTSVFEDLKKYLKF
* = called active by the depositor; i = inactive; ? = inconclusive; nt = no result given. Most compounds without a hit are left out; they make up all but 5% or so of the library.

SMILES | AI-2 QS modul | ALR inh | CHT block | CHT PAM | PREPL inhibitor
COc1cc(OC)cc(C(=O)NNC(=S)NC(=O)c2cccnc2)c1 | 91 | 98* | i | i | -6
Cc1sc(N)c(C(=O)c2ccccc2Cl)c1C | -3 | 99* | i | i | 3
Cc1ccc(NC(=O)CCCC(=O)O)c(Br)c1 | nt | 6 | i | i | 17
CCn1c(C)nc2cc(C(=O)NNC(=S)Nc3ccc(F)cc3)ccc21 | 40 | 65 | i | i | 0
COCCNC(=S)N1CCN(C/C=C/c2ccccc2)CC1 | 4 | -1 | i | i | 10
Fc1ccc(NC(=S)NCc2ccccc2)cc1 | -36 | nt | i | i | 4
CC(C)n1cnc2cc(NCc3ccccc3O)ccc21 | 1 | 99* | i | i | -3
COc1ccc(/C=N/NC(=O)c2nc(-c3ccccc3)n(-c3ccccc3)n2)cc1OC | 12 | 1 | i | i | -1
CN(C)c1ccc(/C=N/NC(=O)CCC(=O)NCc2ccccc2)cc1 | 23 | 87* | i | i | 2
CCOC(=O)C(=NCCCN(C)C)NNc1ccc(Br)cc1 | 12 | 99* | i | i | 6
Cc1nc(SC(C)C(=O)c2c(N)n(C)c(=O)n(C)c2=O)c2c(C)c(C)sc2n1 (centres undefined) | 12 | 91* | i | i | 6
CC1Oc2ccccc2C=C1/C=N\NC(=O)c1cccnc1 (centres undefined) | 13 | 4 | i | i | 16
CCOP(=O)(OCC)/C(C#N)=C/c1ccc([N+](=O)[O-])cc1 | 9 | nt | i | i | 4
CC(C)c1ccc(N(C(=O)c2snc(C(N)=O)c2N)C(C(=O)NC2CCCC2)c2ccncc2)cc1 (centres undefined) | 14 | -4 | i | i | -1
CSc1ccc(Cl)c(C(=O)N(C)CC(=O)Nc2ccc(N3CCOCC3)cc2)c1 | 7 | 89* | i | i | 7
Cc1ccccc1NC1=NS(=O)(=O)c2ccccc21 | 28 | -3 | i | i | -4
O=C(CSc1nc2ccccc2c(=O)n1-c1ccc(F)c(Cl)c1)Nc1cccc(S(=O)(=O)N2CCOCC2)c1 | 24 | 98* | i | i | -2
CCN(CC)c1ccc(/C=C2\SC(N)=NC2=O)cc1 | 19 | 99* | i | i | nt
O=c1nccc(N/N=C/c2cccc(O)c2)[nH]1 | 30 | 52 | i | i | -8
O=[N+]([O-])c1ccc(Sc2cccc[n+]2[O-])c2nonc12 | -129* | nt | nt | nt | nt
COc1cccc(N2CCN(C(=O)Nc3ccccc3Cl)CC2)c1 | 34 | 87* | i | i | -2
Cc1ccc(NC(=O)Cn2nc(C)c(S(=O)(=O)N(C)C)c2C)cc1 | 26 | -4 | i | i | -1
CC1CC(C)CN(CCCNC(=O)CCNC(=O)Cn2ccc3ccccc3c2=O)C1 (centres undefined) | -2 | -1 | i | i | -21
Cc1cccc(CSc2ncnc3ccccc23)c1 | -11 | -14 | i | i | 21
CCc1c(C)[nH]n(-c2ccc(Oc3ccccc3)c(S(=O)(=O)O)c2)c1=O | nt | 99* | i | i | -10
SMILES | AI-2 QS modul | ALR inh | CHT block | CHT PAM | PREPL inhibitor
Cc1cc(NCCOCCO)n2ncc(-c3ccc(Cl)cc3)c2n1 | 26 | 98* | i | i | 20
CC[C@]12c3[nH]c4ccccc4c3CCN1C(=O)C(CC(=O)NCc1cccc(C(F)(F)F)c1)C[C@@H]2C(=O)N1CCN(C(=O)c2ccco2)CC1 (some centres undefined) | nt | -5 | nt | nt | 23
COc1ccc2nc(Nc3ccccc3)sc2c1 | 13 | 94* | i | i | 24
COc1ccc(-c2nc(CS(=O)CC(=O)NCCC3=CCCCC3)c(C)o2)cc1 (centres undefined) | 31 | 99* | i | i | 4
CC(C)CN(C(=O)CN1CCN(c2ccc(O)cc2)CC1)c1c(N)n(CC(C)C)c(=O)[nH]c1=O | 30 | 99* | i | i | 1
CC(C(=O)OCC(=O)c1ccc(Br)cc1)N1C(=O)C2C3CCC(C3)C2C1=O (centres undefined) | 13 | -4 | i | i | 11
CCN(CC)CCN1c2ccccc2Sc2ccccc21 | 23 | 100* | i | i | 9
CCN(Cc1ccc(OC)c(F)c1)C(=O)/C=C/c1ccc(S(=O)(=O)N2CCOCC2)cc1 | nt | -9 | nt | nt | 11
CC1(CCc2ccccc2)NC(=S)N(c2ccccc2)N1 (centres undefined) | -12 | 99* | i | i | 7
Cc1nc(N)nc(N)c1/C=C/C(C)(C)c1ccc(Cl)cc1 | -89* | nt | nt | nt | nt
CCCNC(=O)c1cc2c3ccccc3n(C)c2s1 | 30 | 99* | i | i | 16
CCCN1C(=O)S/C(=C/c2ccc(N3CCOCC3)o2)C1=O | 13 | 99* | i | i | 5
CC1(c2nnc(-c3ccc(Cl)cc3)o2)CC(c2cccnc2)=NO1 (centres undefined) | 25 | -7 | i | i | 3
Cc1ccc(OC(C)C(=O)N(C)c2ccccc2)c([N+](=O)[O-])n1 (centres undefined) | nt | -1 | nt | nt | 12
c1ccc(NCc2ccncc2)cc1 | 5 | 4 | i | i | 7
O=C1NN(c2ccccc2)C(=O)/C1=C\c1coc2ccc(O)cc2c1=O | 32 | 99* | i | i | 17
CN(C)/C=N/c1sc2c(c1C#N)CCCC2 | 16 | 100* | i | i | 5
O=C1/C(=C\c2ccc(O)c(O)c2)C(c2ccccc2)=NN1c1ccccc1 | 13 | nt | nt | nt | nt
O=C(c1cccc(Cl)c1)N(Cc1ccco1)C1CCS(=O)(=O)C1 (centres undefined) | 28 | -21 | i | i | 4
CCOc1cc(C2Nc3ccccc3NC3=C2C(=O)CC(C)(C)C3)ccc1O (centres undefined) | 31 | 90* | i | i | -9
S=c1[nH]nc(COc2ccc(Cl)cc2Cl)n1-c1ccccc1 | 15 | 84* | i | i | -6
COCCNC(=S)N(C)C1(c2ccccc2Cl)CCCCC1=O (centres undefined) | 44 | -2 | i | i | 10
CCn1c(CN(C)c2ccccc2)nc2ccccc21 | -13 | 98* | i | i | 5
O=C(NC1=NCCS1)c1csc2ccccc12 | -8 | 98* | i | i | 5
COP(=O)(OC)C(Nc1ccc(C)cc1)c1ccc([N+](=O)[O-])cc1 (centres undefined) | 35 | 83* | i | i | -3
COc1ccc(-c2csc(Nc3ccc(S(=O)(=O)Nc4cc(C)on4)cc3)n2)cc1C | 22 | 99* | i | i | 12
Oc1nc(-c2ccc(Cl)cc2)n2ccncc12 | 13 | 54 | i | i | 8
COc1cccc(N2CCN(c3ccc4nnc(CCC(=O)Nc5ccccn5)n4n3)CC2)c1 | 15 | 95* | i | i | 18
CC(=O)N1CCN(c2ccc(NC(=O)c3ccc(Cl)cc3)cc2)CC1 | nt | 3 | i | i | 8
COc1ccccc1C(=O)Nc1nnc(-c2ccc(F)cc2)o1 | 27 | 0 | i | i | 26
